# Laboratory results from PubChem BioAssay AID1159580 (chemical genetic matrix, 2015).
# Among all 5,500 compounds or so, about 2,000 (36%) were called active. Another 18% or so got no clear call; they are omitted. Some of the results follow. Unmarked numbers belong to inactive results. Rule as the data show it: active = normalized growth mostly below about 0.91 (no sharp cut-off); inconclusive = no clear call, values can overlap the other calls; inactive = mostly above about 0.92.
# Experiment: chemical genetic growth profiling, strain panel (AID 1159580);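 also: tested at 20 µM; growth read once vehicle control cultures reached saturation at 30 °C; 1 = growth at the plate median or of vehicle wells; lower values mean less growth of the strain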
# Details: growth OD
# [1] = S. cerevisiae deletion strains, locus YDL101C, strain DUN1, active compounds read low
# [2] = S. cerevisiae deletion strains, locus YHR030C, strain SLT2, active compounds read low
smiles,measurement,setting,value
O=C(O)CC(CC(=O)O)c1ccc(C(F)(F)F)cc1,normalized growth,"S. cerevisiae deletion strains, locus YAL013W, strain DEP1, active compounds read low",0.994
same,normalized growth,"S. cerevisiae deletion strains, locus YBR229C, strain ROT2, active compounds read low",1
same,normalized growth,"S. cerevisiae deletion strains, locus YCL061C, strain MRC1, active compounds read low",0.981
same,normalized growth,[1],0.999
same,normalized growth,"S. cerevisiae deletion strains, locus YDR150W, strain NUM1, active compounds read low",0.938
same,normalized growth,"S. cerevisiae deletion strains, locus YEL061C, strain CIN8, active compounds read low",1.01
same,normalized growth,"S. cerevisiae deletion strains, locus YGR078C, strain PAC10, active compounds read low",0.993
same,normalized growth,"S. cerevisiae deletion strains, locus YGR229C, strain SMI1, active compounds read low",0.985
same,normalized growth,[2],1.03
same,normalized growth,"S. cerevisiae deletion strains, locus YHR087W, strain rtc3, active compounds read low",1
same,normalized growth,"S. cerevisiae deletion strains, locus YJR043C, strain POL32, active compounds read low",0.991
same,normalized growth,"S. cerevisiae deletion strains, locus YJR075W, strain HOC1, active compounds read low",0.993
same,normalized growth,"S. cerevisiae deletion strains, locus YKL190W, strain CNB1, active compounds read low",1
same,normalized growth,"S. cerevisiae deletion strains, locus YLR039C, strain RIC1, active compounds read low",1.02
same,normalized growth,"S. cerevisiae deletion strains, locus YLR058C, strain SHM2 (second series), active compounds read low",0.999
same,normalized growth,"S. cerevisiae deletion strains, locus YLR085C, strain ARP6, active compounds read low",1.02
same,normalized growth,"S. cerevisiae deletion strains, locus YLR262C, strain YPT6, active compounds read low",1.01
same,normalized growth,"S. cerevisiae deletion strains, locus YML094W, strain GIM5, active compounds read low",1.02
same,normalized growth,"S. cerevisiae deletion strains, locus YMR219W, strain ESC1, active compounds read low",0.999
same,normalized growth,"S. cerevisiae deletion strains, locus YMR263W, strain SAP30, active compounds read low",0.993
same,normalized growth,"S. cerevisiae deletion strains, locus YNL153C, strain GIM3, active compounds read low",0.99
same,normalized growth,"S. cerevisiae deletion strains, locus YNL298W, strain CLA4 (second series), active compounds read low",1.04
same,normalized growth,"S. cerevisiae deletion strains, locus YNL322C, strain KRE1, active compounds read low",1.01
same,normalized growth,"S. cerevisiae deletion strains, locus YNR030W, strain Alg12, active compounds read low",1.02
same,normalized growth,"S. cerevisiae deletion strains, locus YPL055C, strain LGE1, active compounds read low",0.918
same,normalized growth,"S. cerevisiae deletion strains, locus YPL241C, strain CIN2, active compounds read low",1.04
same,normalized growth,"S. cerevisiae deletion strains, locus YPR135W, strain CTF4, active compounds read low",0.963
same,normalized growth,"S. cerevisiae strains, strain wild type, active compounds read low",0.995
OC(c1ccc(C(F)(F)F)cc1)c1cccc(C(F)(F)F)c1 (centres undefined),normalized growth,"S. cerevisiae deletion strains, locus YAR019C, strain CDC15, active compounds read low",0.972
same,normalized growth,"S. cerevisiae deletion strains, locus YBL105C, strain PKC1, active compounds read low",0.973
same,normalized growth,"S. cerevisiae deletion strains, locus YBR135W, strain CKS1, active compounds read low",0.973
same,normalized growth,"S. cerevisiae deletion strains, locus YBR136W, strain MEC1, active compounds read low",0.967
same,normalized growth,"S. cerevisiae deletion strains, locus YBR160W, strain CDC28, active compounds read low",0.969
same,normalized growth,"S. cerevisiae deletion strains, locus YDL017W, strain CDC7, active compounds read low",0.964
same,normalized growth,"S. cerevisiae deletion strains, locus YDL028C, strain MPS1, active compounds read low",0.974
same,normalized growth,[1],0.975
same,normalized growth,"S. cerevisiae deletion strains, locus YDL108W, strain KIN28, active compounds read low",0.968
same,normalized growth,"S. cerevisiae deletion strains, locus YDL132W, strain cdc53, active compounds read low",0.974
same,normalized growth,"S. cerevisiae deletion strains, locus YDL214C, strain PRR2, active compounds read low",0.985
same,normalized growth,"S. cerevisiae deletion strains, locus YDR052C, strain DBF4, active compounds read low",0.977
same,normalized growth,"S. cerevisiae deletion strains, locus YDR054C, strain cdc34, active compounds read low",0.974
same,normalized growth,"S. cerevisiae deletion strains, locus YDR226W, strain ADK1, active compounds read low",0.977
same,normalized growth,"S. cerevisiae deletion strains, locus YDR477W, strain SNF1, active compounds read low",0.999
same,normalized growth,"S. cerevisiae deletion strains, locus YER123W, strain YCK3, active compounds read low",0.945
same,normalized growth,"S. cerevisiae deletion strains, locus YER133W, strain GLC7, active compounds read low",0.992
same,normalized growth,"S. cerevisiae deletion strains, locus YFL009W, strain cdc4, active compounds read low",0.981
same,normalized growth,"S. cerevisiae deletion strains, locus YFL029C, strain CAK1, active compounds read low",0.962
same,normalized growth,"S. cerevisiae deletion strains, locus YFR003C, strain YPI1, active compounds read low",0.969
same,normalized growth,"S. cerevisiae deletion strains, locus YFR019W, strain FAB1, active compounds read low",1
same,normalized growth,"S. cerevisiae deletion strains, locus YFR028C, strain CDC14, active compounds read low",0.975
same,normalized growth,"S. cerevisiae deletion strains, locus YGR040W, strain KSS1, active compounds read low",0.984
same,normalized growth,"S. cerevisiae deletion strains, locus YGR052W, strain FMP48, active compounds read low",1
same,normalized growth,"S. cerevisiae deletion strains, locus YGR092W, strain DBF2, active compounds read low",0.948
same,normalized growth,[2],0.867
same,normalized growth,"S. cerevisiae deletion strains, locus YHR079C, strain IRE1, active compounds read low",0.885
same,normalized growth,"S. cerevisiae deletion strains, locus YHR082C, strain KSP1, active compounds read low",1.09
same,normalized growth,"S. cerevisiae deletion strains, locus YHR205W, strain SCH9, active compounds read low",0.949
same,normalized growth,"S. cerevisiae deletion strains, locus YIL147C, strain SLN1, active compounds read low",0.971
same,normalized growth,"S. cerevisiae deletion strains, locus YJL095W, strain BCK1, active compounds read low",0.953
same,normalized growth,"S. cerevisiae deletion strains, locus YJL128C, strain PBS2, active compounds read low",0.942
same,normalized growth,"S. cerevisiae deletion strains, locus YJL157C, strain FAR1, active compounds read low",1.01
same,normalized growth,"S. cerevisiae deletion strains, locus YJR016C, strain ILV3, active compounds read low",0.984
same,normalized growth,"S. cerevisiae deletion strains, locus YJR066W, strain TOR1 (second series), active compounds read low",1.04
same,normalized growth,"S. cerevisiae deletion strains, locus YJR066W, strain TOR1, active compounds read low",1.05
same,normalized growth,"S. cerevisiae deletion strains, locus YKL048C, strain ELM1, active compounds read low",0.977
same,normalized growth,"S. cerevisiae deletion strains, locus YKL067W, strain YNK1, active compounds read low",0.992
same,normalized growth,"S. cerevisiae deletion strains, locus YKL101W, strain HSL1, active compounds read low",0.97
same,normalized growth,"S. cerevisiae deletion strains, locus YKL193C, strain SDS22, active compounds read low",0.973
same,normalized growth,"S. cerevisiae deletion strains, locus YKL203C, strain TOR2, active compounds read low",1.02
same,normalized growth,"S. cerevisiae deletion strains, locus YLR113W, strain HOG1, active compounds read low",0.789 (active)
same,normalized growth,"S. cerevisiae deletion strains, locus YLR133W, strain CKI1, active compounds read low",0.999
same,normalized growth,"S. cerevisiae deletion strains, locus YLR403W, strain SFP1, active compounds read low",1.04
same,normalized growth,"S. cerevisiae deletion strains, locus YML070W, strain DAK1, active compounds read low",0.96
same,normalized growth,"S. cerevisiae deletion strains, locus YMR001C, strain CDC5, active compounds read low",0.973
same,normalized growth,"S. cerevisiae deletion strains, locus YMR205C, strain PFK2 (second series), active compounds read low",0.993
same,normalized growth,"S. cerevisiae deletion strains, locus YMR277W, strain FCP1, active compounds read low",0.974
same,normalized growth,"S. cerevisiae deletion strains, locus YNL006W, strain LST8, active compounds read low",0.966
same,normalized growth,"S. cerevisiae deletion strains, locus YNL020C, strain ARK1, active compounds read low",0.998
same,normalized growth,"S. cerevisiae deletion strains, locus YNL161W, strain CBK1, active compounds read low",0.984
same,normalized growth,"S. cerevisiae deletion strains, locus YNL183C, strain NPR1, active compounds read low",1.01
same,normalized growth,"S. cerevisiae deletion strains, locus YNL207W, strain RIO2, active compounds read low",0.978
same,normalized growth,"S. cerevisiae deletion strains, locus YNL222W, strain SSU72, active compounds read low",0.973
same,normalized growth,"S. cerevisiae deletion strains, locus YNL307C, strain MCK1 (second series), active compounds read low",0.989
same,normalized growth,"S. cerevisiae deletion strains, locus YOL078W, strain AVO1, active compounds read low",0.974
same,normalized growth,"S. cerevisiae deletion strains, locus YOL136C, strain PFK27, active compounds read low",0.968
same,normalized growth,"S. cerevisiae deletion strains, locus YOR061W, strain CKA2, active compounds read low",1
same,normalized growth,"S. cerevisiae deletion strains, locus YOR119C, strain RIO1, active compounds read low",1.07
same,normalized growth,"S. cerevisiae deletion strains, locus YOR231W, strain MKK1, active compounds read low",0.92
same,normalized growth,"S. cerevisiae deletion strains, locus YOR329C, strain SCD5, active compounds read low",0.967
same,normalized growth,"S. cerevisiae deletion strains, locus YPL031C, strain PHO85, active compounds read low",0.978
same,normalized growth,"S. cerevisiae deletion strains, locus YPL153C, strain RAD53, active compounds read low",0.991
same,normalized growth,"S. cerevisiae deletion strains, locus YPL204W, strain HRR25, active compounds read low",0.959
same,normalized growth,"S. cerevisiae deletion strains, locus YPL209C, strain IPL1, active compounds read low",0.973
same,normalized growth,"S. cerevisiae deletion strains, locus YPL256C, strain CLN2, active compounds read low",0.839 (active)
same,normalized growth,"S. cerevisiae deletion strains, locus YPR025C, strain CCL1, active compounds read low",0.968
same,normalized growth,"S. cerevisiae deletion strains, locus YPR106W, strain ISR1, active compounds read low",0.99
same,normalized growth,"S. cerevisiae deletion strains, locus YPR111W, strain DBF20, active compounds read low",1
same,normalized growth,"S. cerevisiae deletion strains, strain NNK1, active compounds read low",0.975
same,normalized growth,"S. cerevisiae deletion strains, strain TSCII, active compounds read low",0.975
